WRN helicase inh-1: blocks human WRN helicase. WRN helicase unwinding, fluorescent forked duplex, kinetic. AID 651768. Q14191. 360,000 tested, 0.46% active. Potency, µM (series often up to 114 µM), for the others: at the top dose activity change, negative = inhibition, actives largely listed as inhibitors; also: % is scaled to controls: 0 for no effect and ±100 for the full control effect; nearly all actives have a fitted effect of over 55% in size
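WRN at 20 nM final preincubated with compound 15 min at room temperature; reaction started with 100 nM fluorophore/quencher forked duplex oligonucleotide and 2 mM ATP final. Unwinding followed kinetically by red fluorescence (ex 525, em 598 nm).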
TRb SRC2 PPI: TRbeta-SRC2 interaction inhibition | AID 1469 | TRbeta-SRC2 peptide binding, fluorescence polarization; receptor liganded with 1 µM T3 | 280,000 tested, 0.065% active | Potency, µM (series often up to 106 µM), for inactives: top-dose activity change, negative = inhibition, most hits filed as inhibitors;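 also: plate controls were bound peptide for no effect and peptide without receptor for full effect; nearly all actives have a fitted effect of over 50% in size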
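Binding of a 20-amino-acid Texas Red SRC2 peptide (20 nM) to TRb ligand-binding domain (0.6 uM) with agonist T3 at 1 uM was followed by fluorescence polarization after a 5 hr room-temperature incubation.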
TR SRC2 fluor cs: alters Texas Red total fluorescence, flagging assay interference; 280,000 tested, 0.29% active; Potency, µM (highest dose often 106 µM), inactives show at the top dose fluorescence change, negative = quenching; AID 1479; TRb/SRC2 Texas Red total fluorescence interference; active = well fitted curve in either direction with a large enough effect; inconclusive = small, poorly fitted or top-dose-only effect; also: % is scaled to controls: 0 for no effect and ±100 for the full control effect
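Flags fluorescent or light-absorbing compounds by total fluorescence, S + 2P, at 555 nm excitation and 632 nm emission. Mixture: 20 nM Texas Red SRC2 peptide, 0.6 uM human TRb LBD, 1 uM T3, 5% DMSO; compound exposure 5 h at ambient temperature.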
APEX1 inh: APE1 (human) endonuclease inhibition; recombinant APE1, TAMRA/BHQ-2 abasic DNA cleavage fluorescence; AID 2517; P27695; 350,000 tested, 0.35% active; Potency, µM (titrated, usually from 65.8 µM), without a hit: top-dose activity change, negative = inhibition, hits mostly inhibitors;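 also: plate controls were vehicle for no effect and reference inhibitor for full effect; nearly all actives have a fitted effect of over 55% in size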
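Activity was derived from the fluorescence gain between first and third kinetic reads (60 s intervals, ex 525/em 598 nm) after 50 nM THF-abasic TAMRA/BHQ-2 duplex was added to 0.75 nM APE1 preincubated 15 min with compound.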
RECQ1 helicase: RECQ1 (human) helicase inhibition | RECQ1 DNA unwinding, red fluorescence kinetic read | 240,000 tested, 0.54% active | Potency, µM (doses to about 57.3 µM), without a hit: at the highest dose activity, negative = inhibition, hits mostly inhibitors;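 also: plate controls were vehicle for no effect and no enzyme for full effect; nearly all actives have a fitted effect of over 30% in size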
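RECQ1T1 50 nM; forked duplex (20 bp + 30-nt ss tails) 200 nM, ATP 2 mM final; pH 8.0, 2 mM MgCl2, 2.5 ug/ml poly(dI-dC); 15 min compound preincubation; discontinuous kinetic read over 2 h at RT.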
BLM helicase inh-1: Bloom syndrome helicase (human) inhibition. 350,000 tested, 0.2% active. recombinant BLM DNA unwinding, fluorescence dequenching. Potency, µM (titrated, usually from 56.1 µM), inactives show top-dose activity change, negative = inhibition, usual class: inhibitors;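 also: plate controls were vehicle for no effect and no enzyme for full effect; nearly all actives have a fitted effect of over 35% in size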
WRN helicase inh-2: WRN helicase inhibition, cherry-pick retest; 610 tested, 63% active; shares compounds with WRN helicase inh-1; WRN helicase DNA unwinding, fluorescence kinetic; Potency, µM (doses to about 57.1 µM), for inactives: at the highest dose activity, negative = inhibition, hits mostly inhibitors; also: nearly all actives have a fitted effect of over 65% in size
TO DNA binding: DNA binding via thiazole orange displacement. shares compounds with WRN helicase inh-1. thiazole orange DNA binding displacement, fluorescence. Potency, µM (series often up to 57.1 µM), without a hit: at the top dose activity change, negative = inhibition, actives largely listed as inhibitors. 610 tested, 10% active. AID 720499;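 also: drop in dye fluorescence marks compound binding to DNA; % is scaled to controls: 0 for no effect and ±100 for the full control effect; nearly all actives have a fitted effect of over 60% in size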
BLM helicase inh-2: counter-screen for WRN helicase inhibitors: human BLM helicase inhibition | shares compounds with WRN helicase inh-1 | Recombinant BLM helicase DNA unwinding, red fluorescence | Potency, µM (top dose mostly 57.1 µM), without a hit: at the highest dose activity change, negative = inhibition, most hits filed as inhibitors | 610 tested, 60% active | AID 720503; also: nearly all actives have a fitted effect of over 60% in size
* = called active by the depositor; i = inactive; ? = inconclusive; / = no result shown; [ ] = another dose, or the depositor's remark. Compounds with a hit are over-represented: about 0.91% of the library has one in this group of screens. Unless noted, calls follow the shape of the dose curve; as a rule, active = well fitted curve in the direction sought with a large enough effect; inconclusive = small, poorly fitted or top-dose-only effect, or another doubt; inactive = no such curve, though single readings can be large; an effect the other way counts as inactive or inconclusive. Potency is read from the fitted curve at half-maximal effect.

SMILES | WRN helicase inh-1 | TRb SRC2 PPI | TR SRC2 fluor cs | APEX1 inh | RECQ1 helicase | BLM helicase inh-1 | WRN helicase inh-2 | TO DNA binding | BLM helicase inh-2
O=C(N/N=C/c1cccnc1)c1cccc(S(=O)(=O)Nc2cccc(Cl)c2)c1 | -16% | -6% | 0% | 1% | -4% | -6% | / | / | /
CS(=O)(=O)c1nc(-c2ccc(F)cc2)cc(C(F)(F)F)n1 | -8% | 6% | 0% | -3% | i | -4% | / | / | /
Cc1cc(=O)c2c(o1)C(=O)c1occc1C2=O | 25µM* | / | / | / | / | / | 24µM* | -24% | ?
CC(=O)c1cc2c(=O)c3cc(C)ccc3oc2nc1C | 0% | 1% | -2% | -4% | -4% | 1% | / | / | /
C/C=C/C=C/C=O | / | 0% | 0% | -2% | 4% | / | / | / | /
Cc1ccc(S(=O)(=O)c2nc(NC3CCS(=O)(=O)C3)sc2Cl)cc1 (stereo unspecified) | 6% | -4% | -1% | -3% | -13% | -10% | / | / | /
O=C(O)c1ccc(-n2cccc2/C=C2\SC(=O)N(Cc3ccc(Cl)cc3)C2=O)cc1 | / | / | / | / | / | / | 9.6µM* | -28% | 8.6µM*
CCOc1ccc(C2(C)NC(=O)N(CCN(C)C)C2=O)cc1 (stereo unspecified) | 1% | / | / | -4% | / | -2% | / | / | /
Cc1ccc(CCNC(=O)c2cn(C)c3ccc(S(=O)(=O)N(C)C4CCCCC4)cc3c2=O)cc1 | / | -6% | 0% | / | / | -6% | / | / | /
CC(/C=N/NC(=O)c1ccc(Cn2cc([N+](=O)[O-])cn2)o1)=C\c1ccccc1 | -8% | / | / | 20% | / | -7% | / | / | /
CN(C)c1ncc(C2=C(Cl)C(=O)C(N3CCCC3)=C(Cl)C2=O)s1 | 9.5µM* | / | / | / | / | / | ? | ? | 7.6µM*
COc1ccccc1Nc1ccc2c(O)cc(S(=O)(=O)O)cc2c1 | -113% | / | / | / | / | / | 6.1µM* | ? | 5.4µM*
COc1ccc(O)c(C(=O)c2cc(SCC(=O)O)c3nc4sc5c(c4c(=O)n3c2)CCCC5)c1 | 25µM* | 7% | -9% | ? | i | 22µM* | 22µM* | ? | 5.4µM*
O=C(CSc1nnnn1Cc1ccccc1)c1ccccc1F | -10% | -3% | -1% | ? | 1% | -5% | / | / | /
COc1ccc(-c2nnc(Nc3nc4c(OC)cccc4s3)o2)cc1 | 45µM* | 13% | -24% | -2% | -3% | ? | 9.6µM* | -14% | 7.6µM*
CCN(CC(=O)Nc1c(F)cccc1F)C(=O)/C=C/c1ccc2ccccc2n1 | 22µM* | / | / | 1.7µM* | / | / | 19µM* | ? | 3.8µM*
Cc1cnn(-c2nc(-c3ccccc3)cc(-c3ccccc3)n2)c1 | -8% | -1% | -1% | 1% | i | -8% | / | / | /
COC(=O)c1sc(NC(=O)c2ccc(Cn3cc(Cl)cn3)o2)c(C#N)c1C | ? | -12% | -12% | 2% | -17% | -7% | -19% | -25% | ?
CC(C)c1ccc(NC(=O)C2C3C=CC(CC3)C2C(=O)O)cc1 (stereo unspecified) | -32% | / | / | / | / | / | / | / | /

Screens from PubChem BioAssay.
